Experimental findings from PubChem BioAssay AID1851 (National Center for Advancing Translational Sciences (NCATS), 2009) are described below.

The campaign covered roughly 16,000 compounds. About 2,600 (16%) were called active. Roughly 20% stayed inconclusive and do not appear here. The call rests on the fitted dose curve; in most records, active means well fitted curve in the direction sought with a large enough effect; inconclusive means small, poorly fitted or top-dose-only effect, or effect the other way; inactive means no such curve, though single readings can be large or run the other way. Not all results are given here.
On the % scale 0 is the no-effect control and ±100 the full control effect.

The target of the assay is Cytochrome P450 2D6 (Homo sapiens) (UniProt P10635). The experiment in a line: Cytochrome panel assay with activity outcomes. The conditions noted are these: recombinant CYP, pro-luciferin dealkylation, luminescence, p450-cyp2d6; series mostly up to 57.1 µM.
Sequence of Cytochrome P450 2D6 (Homo sapiens) (P10635 whole entry, looked up): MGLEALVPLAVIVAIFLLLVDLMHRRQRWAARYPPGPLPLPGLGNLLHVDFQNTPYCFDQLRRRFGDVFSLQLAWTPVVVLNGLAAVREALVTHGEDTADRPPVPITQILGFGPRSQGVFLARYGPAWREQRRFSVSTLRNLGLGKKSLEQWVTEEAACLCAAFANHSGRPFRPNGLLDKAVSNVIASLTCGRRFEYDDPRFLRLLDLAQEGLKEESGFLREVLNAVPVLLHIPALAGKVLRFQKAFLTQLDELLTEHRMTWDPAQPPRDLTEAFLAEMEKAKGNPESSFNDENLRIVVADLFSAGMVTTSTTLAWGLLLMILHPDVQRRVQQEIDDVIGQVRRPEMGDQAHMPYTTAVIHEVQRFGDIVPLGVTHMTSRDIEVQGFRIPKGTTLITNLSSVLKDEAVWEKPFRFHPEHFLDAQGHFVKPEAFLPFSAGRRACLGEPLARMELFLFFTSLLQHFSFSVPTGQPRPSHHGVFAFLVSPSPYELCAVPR
In the case of `N#Cc1cccc(NC(=O)N2CC[C@@]3(CCCNC3)C2)c1`, the AC50 result is “inactive”.

On to `COc1ccc(CN2CN(c3ccc(Cl)cc3)C(=O)N(n3cnnc3)C2)cc1`, for which the AC50 result was “inactive”.

In the case of `CCOC(=O)c1cnc(-c2ccccc2)nc1Oc1ccccc1`, the AC50 result was “inactive”.

For the compound `CC(=O)Nc1ccc(S(=O)(=O)NC2(C(F)(F)F)NC(=O)N(c3ccc(Cl)cc3)C2=O)cc1` (stereo not given), the AC50 result was “inactive”.

In the case of `CCCC1S/C(=N/N=C/c2ccc(OC)cc2)N(Cc2ccc(OC)cc2)C1=O` (stereo not given), the AC50 result was “inactive”.

`C=CC[C@@H]1C=C[C@@H](O/N=C\c2ccc(C(=O)N3[C@H](c4ccc(C)cc4)[C@@H](C)CC[C@H]3C(=O)OC)cc2)[C@@H](CO)O1`: the activity, negative = inhibition was 5.48% [at 11.4 µM] (inactive).

Turning to `O=C(CSc1ncnc2nc[nH]c12)c1ccccc1`, the activity, negative = inhibition was -6.92% [at 11.4 µM] (inactive).

On to `NCCCCCCCCCCNS(=O)(=O)c1cccc2c(Cl)cccc12`, for which the AC50 was 1.26 µM (active).

As to `COc1cc(N2CCOCC2)ncn1`, the AC50 result is “inactive”.

Regarding `CC(C)CCNC1=NCCCCC1`, the AC50 was 12.6 µM (active).

In the case of `N[C@@H](CO)C(=O)O`, the AC50 result is “inactive”.

Regarding `CCOc1c2ccc(C(=O)NCCCCc3ccccc3)cc2nn1CC`, the AC50 is 0.794 µM (active).

In the case of `CCN(Cc1cc(Cl)cc(C)c1O)Cc1c(O)ccc2ccccc12`, the AC50 was 1.26 µM (active).

As for `N#Cc1c(NC(=O)CCN2C(=O)c3ccccc3C2=O)oc(-c2ccccc2)c1-c1ccccc1`, the AC50 entry is “inactive”.

Consider `NCCSCc1ccccc1Cl`, for which the concentration at half-maximal activity (AC50) is 3.16 µM (active).

`COc1ccc(-n2c(=O)c(C)nc3cnc(N4CCOCC4)nc32)cc1`: the AC50 entry was “inactive”.

As for `CS(=O)(=O)c1nc2ccccc2n1Cc1ccccc1`, the AC50 result is “inactive”.

For `CCc1ccc(CSc2nccn2-c2ccccc2)cc1`, the AC50 was 17.8 µM (active).

In the case of `N=C(N)SCCc1ccc(OCc2ccc([N+](=O)[O-])cc2)cc1`, the AC50 entry was “inactive”.

With `CCCC1(C(=O)OC)C=C2C(=C(C(C)C)C(=O)C2C)CN1` (stereo not given), the AC50 entry is “inactive”.

With `CC(C)=NOCc1cccc(-c2cc(-c3ccccc3)no2)c1`, the activity, negative = inhibition is -6.68% [at 11.4 µM] (inactive).

On to `Cc1ccc(C(=O)NCCNC(=O)CN2CCOCC2)cc1`, for which the AC50 entry is “inactive”.

In the case of `COc1ccc2c(c1)-c1ccccc1S(=O)(=O)N2C(C)=O`, the AC50 entry is “inactive”.

As to `CC(C)[C@H](CO)Nc1nc(Nc2ccc(C(=O)O)c(Cl)c2)c2ncn(C(C)C)c2n1`, the AC50 entry is “inactive”.

As for `O=C(c1cnccn1)N1CCC2(CC1)CCN(c1ncccn1)CC2`, the AC50 entry was “inactive”.

On to `C[C@@H](C(=O)Nc1ccc2ccccc2c1)[C@@H]1C[C@@]1(C)[C@@H](N)c1ccccc1`, for which the AC50 was 12.6 µM (active).

Take `CN(C)CCn1c(=O)n(Cc2ccco2)c(=O)c2c3c(sc21)CCCCC3`: the AC50 is 1.58 µM (active).

Regarding `CN(C)CC(O)COc1cccc(OCC(O)CN(C)C)c1` (stereo not given), the AC50 entry is “inactive”.

`CCCN[C@@H](C)C(=O)Nc1ccccc1C`: the AC50 entry is “inactive”.

Regarding `N[C@@H](C(=O)O)c1ccc(C(=O)O)cc1`, the AC50 entry is “inactive”.

For the compound `Cc1sc(NC(=O)c2ccccc2)c(C(=O)NCCN(C)C)c1C`, the AC50 is 14.1 µM (active).

As for `CCOC(=O)c1c(C)n(C)c2ccc(OC(=O)c3ccco3)cc12`, the AC50 entry was “inactive”.

In the case of `COc1cc(OC)c2nc(C)c3c(c2c1)N(c1ccc(O)cc1)CC3`, the AC50 was 3.16 µM (active).

As to `CCC(NC(=O)c1ccccc1NC(=O)c1ccco1)C(=O)NC1CCCCC1` (stereo not given), the AC50 result was “inactive”.

As to `CCOC(=O)C(C)(C)[C@H](O)C(C)C`, the activity, negative = inhibition was 10.9% [at 11.4 µM] (inactive).

Regarding `COc1ccc(NC(C)=O)cc1NC(=O)CN1CCN(C2c3ccccc3-c3ccccc32)CC1`, the AC50 was 15.8 µM (active).

For `NC(=O)c1ncn([C@@H]2O[C@@H](CO)[C@@H](O)[C@H]2O)c1O`, the AC50 result was “inactive”.

Regarding `NCCCCCCCCCCN`, the AC50 entry is “inactive”.

`Cc1cccc(C(=O)NCN2CCN(c3ccccc3C#N)CC2)c1`: the AC50 entry was “inactive”.

For the compound `COc1cccc([C@H](O)Cn2cc(-c3ccc(CON=C(C)C)cc3)nn2)c1`, the activity, negative = inhibition is 4% [at 11.4 µM] (inactive).

As for `Cc1cccc(C)c1NC(=O)Nc1ccc(S(N)(=O)=O)cc1`, the activity, negative = inhibition is -10.2% [at 11.4 µM] (inactive).

`Cc1nc(-c2c(C(F)(F)F)noc2-c2ccc(O)cc2O)cs1`: the AC50 result was “inactive”.

As to `CO/N=C\[C@@H](NS(=O)(=O)c1ccc(C)cc1)[C@H](C)/C=C\CC(=O)OC`, the activity, negative = inhibition is -13.5% [at 11.4 µM] (inactive).

For `c1ccc(CCNc2nnnn2-c2ccccc2)cc1`, the AC50 entry is “inactive”.

With `CCc1ccccc1N1C(=O)c2cccc3c(N4CCOCC4)c([N+](=O)[O-])cc(c23)C1=O`, the AC50 entry is “inactive”.

Turning to `CC(=O)CC(=O)Nc1ccc2ccccc2c1`, the activity, negative = inhibition is 15.5% [at 11.4 µM] (inactive).

For `COc1ccccc1-c1ccc2ncnc(NCc3cccnc3)c2c1`, the AC50 is 7.94 µM (active).

Take `COC(=O)[C@@]1(Cc2ccc(F)cc2)[C@H]2c3cc(C(=O)N4CCCC4)n(Cc4ccc(Cl)c(C(F)(F)F)c4)c3C[C@H]2CN1C(=O)c1ccccc1`: the AC50 result was “inactive”.

For `COc1ccccc1CNC(=O)C1CCN(S(=O)(=O)N2CC(C)CC(C)C2)CC1` (stereo not given), the AC50 entry was “inactive”.

As to `CC(=O)C[C@H](c1ccc([N+](=O)[O-])cc1)c1c(O)c2ccccc2oc1=O`, the AC50 result was “inactive”.

`CCC(=O)N1CCn2c1nc1ccccc12`: the AC50 entry is “inactive”.

Turning to `CC(=O)OC[C@@H]1O[C@H](C/C=N\O[C@@H]2O[C@H](COC(C)=O)[C@@H](OC(C)=O)[C@H](OC(C)=O)[C@H]2OC(C)=O)C=C[C@@H]1OC(C)=O`, the AC50 is 3.98 µM (active).

`N/C(=N\OC(=O)Cc1ccc(-c2ccccc2)cc1)c1cccc([N+](=O)[O-])c1`: the AC50 entry was “inactive”.

Turning to `Cc1nc2cnc(Oc3ccccc3)nc2n(C)c1=O`, the AC50 result is “inactive”.

On to `Cc1ccc(C(=O)Nc2ccc3nccnc3c2)cc1`, for which the AC50 entry is “inactive”.

As for `Cc1c(C#N)c(=O)oc2ccc3ccccc3c12`, the AC50 entry is “inactive”.

Consider `C/C(=N\NC(N)=O)c1ccc(Cl)cc1`, for which the AC50 result is “inactive”.

Turning to `Cc1ccc(CNC(=O)CCc2c(C)nc3ncnn3c2C)cc1`, the AC50 entry was “inactive”.

Take `CC(=O)Nc1cccc(C(=O)OCc2ccc(C(=O)Oc3ccc(Cl)cc3)cc2)c1`: the AC50 entry is “inactive”.

`COC(=O)N1CCC2(CCN(C(=O)Nc3ccccc3)CC2)CC1`: the AC50 entry was “inactive”.

For `O=C(c1cnccn1)N1CCC2(CC1)CCN(C(c1ccccc1)c1ccccc1)CC2`, the AC50 is 3.98 µM (active).

As for `CCOC(=O)CSC1=C(C#N)C(c2sccc2C)CC(=O)N1` (stereo not given), the AC50 entry is “inactive”.

Consider `Cc1ccc(C(c2nnnn2CC2CCCO2)N2CCN(C(=O)c3ccco3)CC2)cc1` (stereo not given), for which the AC50 result is “inactive”.

As for `Cc1cc(CSc2ccccc2)ccc1NC(=O)COc1ccccc1`, the AC50 result is “inactive”.

Consider `CCOc1ccc(C(=O)Nc2ccc(Cl)cn2)cc1Cl`, for which the AC50 was 7.94 µM (active).

On to `CCC(c1nnnn1CCOC)N1CCN(C(=O)c2ccco2)CC1` (stereo not given), for which the AC50 entry is “inactive”.

For `Cc1nnc(NS(=O)(=O)c2ccc(N)cc2)s1`, the activity, negative = inhibition is -1.12% [at 25.6 µM] (inactive).

Turning to `CCn1c(C)[n+](CCCS(=O)(=O)[O-])c2cc(Cl)c(Cl)cc21`, the AC50 result was “inactive”.

For the compound `Cc1c(Cl)cccc1NC(=O)CCC(=O)NNC(=O)c1ccco1`, the AC50 result was “inactive”.

With `Cc1cccc(Nc2ccccc2C(=O)OCC(=O)N(C)C2CCS(=O)(=O)C2)c1C` (stereo not given), the AC50 result is “inactive”.

As for `CN(C(=O)COc1cccc(Br)c1)C1CCS(=O)(=O)C1` (stereo not given), the AC50 result was “inactive”.

In the case of `CC1CN(C(NC(=O)C(C)(C)C)C(Cl)(Cl)Cl)CC(C)O1` (stereo not given), the AC50 entry was “inactive”.

In the case of `CO/N=C(\C)CCN1CCCCc2nc(C)c(C)cc21`, the AC50 is 3.98 µM (active).

In the case of `Cc1ccc(C(=O)N2CCN(c3cc(=O)[nH]nc3-c3ccccc3)CC2)cc1`, the AC50 result was “inactive”.

Consider `C(/C=C/c1ccco1)=N/N1CCN(c2ccccc2)CC1`, for which the AC50 entry is “inactive”.

Take `COc1cccc(-c2cc(C(F)(F)F)nc(N3CCOCC3)n2)c1`: the AC50 result is “inactive”.

In the case of `CCOC(=O)n1ccn(C)c1=S`, the activity, negative = inhibition was 0.903% [at 25.6 µM] (inactive).

`Nc1nc2c(ncn2COCCO)c(=O)[nH]1`: the AC50 result is “inactive”.

Take `COc1ccc(CCNC(=O)CCCCCN2C(=O)c3ccccc3C2=O)cc1`: the AC50 is 5.01 µM (active).

For `CN=C1S/C(=C\c2ccc(Sc3ccc(Cl)cc3)o2)C(=O)N1C`, the AC50 result is “inactive”.

Take `COc1ccc(/C=N\NC(=O)O)cc1`: the activity, negative = inhibition is 12.1% [at 11.4 µM] (inactive).

Consider `CN1CCN(C(=O)c2ccc3c(=O)n4c(nc3c2)CCCCC4)CC1`, for which the AC50 entry was “inactive”.

Consider `CCCCNC(=O)NS(=O)(=O)c1ccc(C)cc1`, for which the AC50 result was “inactive”.

With `Cc1cccc(OCC(=O)N/N=C\C=C\c2ccc3c(c2)OCO3)c1C`, the AC50 result is “inactive”.

For the compound `COc1ccccc1C(c1nnnn1C(C)(C)C)N1CCN(Cc2ccncc2)CC1` (stereo not given), the AC50 is 2.82 µM (active).

On to `COc1ccc([C@@H]2CNC(=O)C2)cc1OC1CCCC1`, for which the AC50 entry is “inactive”.

Take `CCc1nnc2sc(-c3ccc(NC(=O)c4ccco4)cc3)nn12`: the AC50 result is “inactive”.

With `Nc1ccc(-c2ccc(Nc3cc(S(=O)(=O)O)c(N)c4c3C(=O)c3ccccc3C4=O)cc2)c(S(=O)(=O)O)c1`, the activity, negative = inhibition is 6.34% [at 11.4 µM] (inactive).

For `CC(=O)Nc1ccc(-c2cc(-c3ccc(NC(C)=O)cc3)nc(-c3ccccc3)n2)cc1`, the AC50 result was “inactive”.

Take `CC1=CC2=NC(=O)CC(C)(C(=O)N(CC(=O)NC(C)(C)C)Cc3cccs3)N2C=C1` (stereo not given): the AC50 result is “inactive”.

Turning to `CC(C)Cn1c(-c2ccc(Cl)cc2)cnc1SCC(=O)N1CCOCC1`, the AC50 entry was “inactive”.

Turning to `CNC(=O)NC(=O)CSc1nnc(-c2ccco2)n1Cc1ccccc1`, the AC50 result is “inactive”.

As for `FC(F)(F)c1nc(-c2ccncc2)ncc1-c1nnnn1-c1ccccc1`, the AC50 result is “inactive”.

On to `COc1cc(OC)c(C2C(C(=O)O)c3ccccc3C(=O)N2C)cc1OC` (stereo not given), for which the AC50 entry was “inactive”.

Regarding `CCOC(=O)c1c(-c2ccc(C)cc2)csc1NC(=O)C1CC=CCC1C(=O)O` (stereo not given), the AC50 result is “inactive”.

One may read the AC50 as the concentration at which the activity in the assay is half-maximal.
